# Source: PubChem BioAssay (several laboratories)
# The list is not random: actives were taken first. Their share in the collection is about 2.1%.
# SMARCA2 activ = activators of SMARCA2 function. MG213 cells, MMTV-luciferase reporter, dexamethasone, overnight. AID 652017. hit rate 1% among 370,000. activation, % at 9.1 µM; in the data active = activation above about 7.8%;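 also: 0% = vehicle wells and 100% = reference activator wells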
# MsrA inh = inhibits bovine methionine sulfoxide reductase A | purified bovine MsrA, absorbance read-out | hit rate 0.75% among 360,000 | inhibition, % at 15.5 µM; in the data active = inhibition above about 4.5%;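 also: 0% = vehicle wells with enzyme and 100% = reference inhibitor wells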
# bovine MsrA act = activators of bovine methionine sulfoxide reductase A. hit rate 0.3% among 360,000. activation, % at 10.6 µM. purified bovine MsrA, absorbance read-out; in the data active = activation above about 7.5%;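 also: 0% = vehicle and 100% = reference activator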
# ABCB6 inh MLPCN = human ABCB6 transporter inhibition. fluorescence ratio to DMSO, % at 10 µM. Q9NP58. AID 602162. K562-ABCB6 porphyrin accumulation, flow cytometry, 1 h; hits give low values. hit rate 0.19% among 360,000;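 active = fluorescence ratio to DMSO below 75%, the collection mean minus 3 SD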;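 also: signal is porphyrin accumulated inside mitochondria; 100% equals median channel fluorescence of DMSO control wells; lower ratio means ABCB6 inhibition with less porphyrin fluorescence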
# Target sequence (Q9NP58 whole entry, looked up): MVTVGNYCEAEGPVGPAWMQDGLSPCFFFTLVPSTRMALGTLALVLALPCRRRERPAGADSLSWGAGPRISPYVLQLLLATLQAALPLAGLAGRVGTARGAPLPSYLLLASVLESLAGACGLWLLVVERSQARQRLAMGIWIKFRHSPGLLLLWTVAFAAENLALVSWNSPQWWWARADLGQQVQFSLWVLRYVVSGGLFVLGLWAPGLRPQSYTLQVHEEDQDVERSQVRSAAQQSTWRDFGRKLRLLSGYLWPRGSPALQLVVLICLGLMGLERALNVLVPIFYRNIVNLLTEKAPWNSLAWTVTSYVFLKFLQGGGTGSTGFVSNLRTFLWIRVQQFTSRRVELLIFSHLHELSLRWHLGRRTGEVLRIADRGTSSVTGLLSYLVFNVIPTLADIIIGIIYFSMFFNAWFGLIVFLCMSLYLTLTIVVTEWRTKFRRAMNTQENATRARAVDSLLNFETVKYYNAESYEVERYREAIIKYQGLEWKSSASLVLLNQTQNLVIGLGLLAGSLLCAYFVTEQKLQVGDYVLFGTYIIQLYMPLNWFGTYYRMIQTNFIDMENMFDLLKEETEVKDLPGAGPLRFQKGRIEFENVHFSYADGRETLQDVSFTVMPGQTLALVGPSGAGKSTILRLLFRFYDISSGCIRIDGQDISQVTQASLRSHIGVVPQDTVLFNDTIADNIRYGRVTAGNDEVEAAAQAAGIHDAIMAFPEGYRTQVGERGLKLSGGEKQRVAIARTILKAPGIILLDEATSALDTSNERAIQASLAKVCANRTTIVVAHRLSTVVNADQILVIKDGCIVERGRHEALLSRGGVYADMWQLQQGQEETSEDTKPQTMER
# SMARCA2 conf = confirmation of SMARCA2 (BRM) function activators; shares compounds with SMARCA2 activ; MG213 cells, MMTV-luciferase with dexamethasone, luminescence, overnight; MG213 cells expressing E1A, Rb sequestered; DMSO wells 0%, reference activator 100%; activation, % at 9.1 µM; hit rate 30% among 3,500; AID 652260;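 active = activation above its plate's cutoff, the mean activation of tested wells plus 3 SD, cut at about 7.9% in these data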
# VP16 Luc act = counter-screen for SMARCA2 activators: GAL4-VP16 luciferase reporter activation | shares compounds with SMARCA2 activ | AID 686939 | hit rate 41% among 3,500 | HEK293 GAL4-VP16 pG5luc reporter, luciferase luminescence; scaled: DMSO wells 0%, SAHA wells 100% | activation, % at 9.1 µM;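 active = activation above the solvent-only control well mean plus 3 SD, averaged across control plates, cut at about 5.2% in these data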
# Active calls of the source: *; x = not tested or not shown.
SMILES,SMARCA2 activ,MsrA inh,bovine MsrA act,ABCB6 inh MLPCN,SMARCA2 conf,VP16 Luc act
COC(CNC(=O)Cc1c(C)nc2c(-c3ccccc3)c(C)nn2c1C)OC,-2,0,-4,92,x,x
C/C(=N/NC(=O)c1cccnc1)c1cccc(O)c1,-2,x,x,x,x,x
COc1ccc(/C=C2\Oc3ccccc3C2=O)cc1,4,1,-4,95,x,x
Cc1nc2ccc(S(=O)(=O)NCC(=O)NCc3ccccc3C)cc2s1,-1,x,x,x,x,x
COC(=O)c1[nH]c2ccccc2c1NC(=O)CN1CCN(C/C=C/c2ccccc2)CC1,-4,-1,-6,103,x,x
Cc1ccccc1Cn1cc(CN2[C@@H](CC(C)C)COc3cccc(F)c3S2(=O)=O)nn1,1,x,x,x,x,x
Oc1ccc(Nc2nc(N3CCCC3)c3ccccc3n2)cc1,10*,3,-12,100,27*,-1
Cc1cc(NC(=S)Nc2ccc(C)c(Cl)c2)n[nH]1,8.3*,0,-3,106,10*,6.9*
CCOC(=O)/C(=N/O)C1=NC(C)(C)Cc2cc(C)c(C)cc21,2,0,-3,104,x,x
CC(=O)Nc1ccc(NC(=O)C(C)OC(=O)/C(C#N)=C/c2ccc(N(C)C)cc2)cc1 (stereo not drawn),8.0*,1,-2,269,8.7*,7.3*
COc1cccc(C(=O)N/N=C/C(Br)=C/c2ccccc2)c1,12*,2,-4,107,5,3
O=C(NCc1ccccc1)C(c1ccc(F)cc1)N(C(=O)c1csnn1)c1ccccc1 (stereo not drawn),-1,1,-11,96,x,x
C=CCN1C(=O)[C@@H](CC(=O)NCCC(C)C)[C@]2(C(=O)OCC)CCCCC/C=C/12,1,x,x,x,x,x
CCOC(=O)Nc1ccc(NC(=O)c2ccccc2F)cc1,9.0*,-1,-7,98,9.5*,8.5*
Cc1n[nH]c(=S)n1/N=C/c1ccc(-c2ccccc2[N+](=O)[O-])o1,1,3,-4,109,x,x
O=C(COc1ccccc1/C=C\c1[nH]c(=O)[nH]c(=O)c1[N+](=O)[O-])Nc1ccccc1,11*,3,-10,90,13*,2
O=C(c1cnn2cccnc12)N1CCN(c2ccccc2)CC1,13*,0,1,95,2,2
COC(=O)[C@]12C[C@H](CC(=O)NCCCN3CCCC3=O)C(=O)N(CCc3ccc(OC)c(OC)c3)C1=C[C@H](C1CCCC1)O[C@@H]2C,4,x,x,x,x,x
O=C(c1ccco1)N(Cc1cccnc1)C(c1ccccc1)c1nc2ccccc2[nH]1 (stereo not drawn),8.6*,-1,-1,102,11*,6.1*
COc1ccc(-c2cc3c(nn2)-c2ccccc2C3=O)cc1,11*,0,4,106,8.7*,5.2*
COc1ccc(OCCSc2nc(N)cc(N)n2)cc1,11*,-1,-4,88,8.6*,8.5*
COc1cc(OC)c2c(c1)O/C(=C\c1ccccc1)C2=O,11*,1,-4,100,7,9.4*
CC(C)n1c(/C=C/[C@@H](O)C[C@@H](O)CC(=O)O)c(-c2ccc(F)cc2)c2ccccc21,12*,0,-2,100,25*,3
Nc1ccccc1C#Cc1ccc2[nH]ccc2c1,10*,1,-4,101,12*,11*
O=c1c2ccccc2oc2c1oc1ccccc12,14*,1,-1,99,5,9.0*
SMILES,SMARCA2 activ,MsrA inh,bovine MsrA act,ABCB6 inh MLPCN,SMARCA2 conf,VP16 Luc act
O=C(CC1CCCC1)Nc1ccc2c(c1)CCC2,9.0*,1,-3,99,13*,2
O=C(N/C(=C/c1ccccc1)C(=O)N1CCOCC1)c1ccc([N+](=O)[O-])cc1,-1,1,-3,102,x,x
COc1ccc(OC)c(C2/C(=C(/O)c3cnn(-c4ccccc4)c3C)C(=O)C(=O)N2CCN(C)C)c1 (stereo not drawn),-1,0,-3,98,x,x
COc1ccc(-c2cc(C(=O)NC(Cc3cc4ccccc4[nH]3)C(=O)O)c(C)o2)cc1OC (stereo not drawn),11*,1,-2,95,9.9*,4
Cc1ccc(NC(=S)NNC(=O)CSc2nnc(-c3ccc(C)cc3)n2C2CCCCC2)cc1,-2,x,x,x,x,x
O=C(Nc1nnc(-c2cccnc2)s1)c1cnc2ccccc2c1,8.0*,x,x,x,6,3
O=C(COc1ccccc1)NCCSc1ccccc1,9.4*,-1,-2,98,10*,7.7*
N#Cc1ccccc1Sc1ccccc1N,x,x,-4,95,x,x
O=C(CC1(O)C(=O)Nc2cc(Cl)cc(Cl)c21)c1ccncc1 (stereo not drawn),11*,0,0,109,0,0
COC(=O)[C@]12C[C@H](CC(=O)NCC3CCCCC3)C(=O)N(Cc3ccco3)C1=C[C@H](C1CCCC1)O[C@@H]2C,-3,x,x,x,x,x
COc1ccc2c(CCNC(=O)c3ccco3)c[nH]c2c1,9.6*,0,-8,99,3,1
O=C(CSc1nc2ccccc2[nH]1)NN=Cc1c(F)cccc1Cl,2,x,x,x,x,x
CC(C(=O)NC1CCCC1)N1CCN(Cc2ccccc2)CC1 (stereo not drawn),-4,0,0,93,x,x
Nc1nc(SCC(=O)N2CCCc3ccccc32)[nH]c(=O)c1-c1ccccc1,11*,0,-3,98,-3,1
CCCCNS(=O)(=O)/C=C/c1cc(C)ccc1CNC(=O)OC(C)(C)C,-4,x,x,x,x,x
Cc1ccccc1-n1c(SCc2cc(=O)n3ccccc3n2)nc2[nH]ncc2c1=O,-2,2,1,102,x,x
CCCc1cc(=O)c2ccc(OC/C(C)=N/O)cc2o1,8.5*,-1,-2,101,3,2
COC(=O)[C@H](CC(C)C)N1Cc2nnn(CC3CCCCC3)c2-c2ccccc2S1(=O)=O,-4,x,x,x,x,x
O=C(Nc1ccccc1)Nc1nc2ncccn2c1-c1ccc(F)cc1,14*,x,x,x,4,4
O=C(NCC1CCCO1)c1sc2cc(Cl)ccc2c1Cl (stereo not drawn),10*,0,-2,98,8.4*,9.4*
COC(=O)c1ccc(OCC(=O)c2ccccc2)cc1,12*,-1,-4,95,11*,8.5*
Cc1ccccc1NC(=S)N(Cc1ccco1)C(C)c1cccs1 (stereo not drawn),11*,0,-2,96,-4,-1
Cn1c(-c2cc3ccccc3oc2=O)nc2ccccc21,2,3,-4,97,x,x
Cc1ccc(C(=O)N2c3ccccc3OCC2C)cc1 (stereo not drawn),2,0,-2,88,x,x
CCOc1ccc(Nc2nc(N)c([N+](=O)[O-])c(N3CCOCC3)n2)cc1,1,1,-6,102,x,x
CCOC(=O)c1sc(N/N=C/c2ccccc2)nc1C,8.7*,1,-4,93,21*,13*
O=C(O)c1cccc2c1C(=O)N(c1ccccc1)C2,3,0,0,101,x,x
